This is a sample that favours compounds with a hit; in the whole collection about 19% have one here.
TDP1 cell noCPT = qHTS for Inhibitors of human tyrosyl-DNA phosphodiesterase 1 (TDP1): qHTS in cells in absence of CPT; DT40 Tdp1-/- hTDP1 cells, no CPT, ATP luminescence, 48 h; Potency, µM (series often up to 46.2 µM), hits mostly inhibitors; actives 15% (n = 420,000); further: nearly all actives have a fitted effect of over 55% in size
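Chicken DT40 Tdp1-/- cells complemented with human TDP1, screened without camptothecin (DMSO vehicle only), 400 cells/well. Compounds pin-transferred, cells incubated at 37 °C for at least 48 hr. Growth read as ATP-dependent luminescence (CellTiter-Glo, 30 min at RT).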
DT40 TDP1 CPT = growth inhibition of DT40 Tdp1-/-;hTDP1 cells with camptothecin (screen for TDP1 inhibitors); chicken DT40 Tdp1-/-;hTDP1 cells + 20 nM CPT, ATP luminescence, 48 h; Potency, µM (highest dose often 46.2 µM), hits mostly inhibitors; actives 12% (n = 420,000); AID 686979; further: nearly all actives have a fitted effect of over 55% in size
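Chicken DT40 Tdp1-/- cells complemented with human TDP1, 400 cells/well, exposed to compounds plus 20 nM camptothecin for at least 48 h at 37 C; viability read as ATP content by CellTiter-Glo luminescence.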
HepG2 viability = HepG2 cytotoxicity, counter-screen for TGF-b inhibitors | Potency, µM (series often up to 46.1 µM), actives largely listed as cytotoxic | actives 0.76% (n = 410,000) | AID 588856 | HepG2 CAGA-GFP viability, ATP luminescence, 18 h
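CellTiter-Glo luminescence gave cytotoxicity after 18 hours at 37 degrees C. The cells were HepG2 CAGA-GFP in 1% FBS DMEM, stimulated with 500 pg/mL TGF-beta after compound addition. %Activity was normalised to no-cell wells (complete cell-killing) and DMSO (no toxicity), and curves were fitted and classified.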
TGFb SMAD3 inh = TGF-b pathway inhibition; HepG2 CAGA-GFP TGF-b/SMAD3 reporter, GFP fluorescence, 18 h; TGF-beta stimulated, 500 pg/mL final; Potency, µM (top dose mostly 46.1 µM), actives largely listed as inhibitors; actives 1.2% (n = 410,000); further: nearly all actives have a fitted effect of over 65% in size
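GFP signal (ex488/em500-530) from TGF-beta-stimulated HEPG2 CAGA-GFP cells, 500 pg/mL final, 18 h at 37 degrees C in DMEM plus 1% FBS, normalized to unstimulated and DMSO-stimulated controls.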
ASM inhibitor = blocks human secretory acid sphingomyelinase. placental ASM, HMU-PC fluorogenic substrate, 60 min. P17405. actives 0.006% (n = 340,000). Potency, µM (highest dose often 57.5 µM), hits mostly inhibitors
Target sequence (P17405 47-631 limits assumed): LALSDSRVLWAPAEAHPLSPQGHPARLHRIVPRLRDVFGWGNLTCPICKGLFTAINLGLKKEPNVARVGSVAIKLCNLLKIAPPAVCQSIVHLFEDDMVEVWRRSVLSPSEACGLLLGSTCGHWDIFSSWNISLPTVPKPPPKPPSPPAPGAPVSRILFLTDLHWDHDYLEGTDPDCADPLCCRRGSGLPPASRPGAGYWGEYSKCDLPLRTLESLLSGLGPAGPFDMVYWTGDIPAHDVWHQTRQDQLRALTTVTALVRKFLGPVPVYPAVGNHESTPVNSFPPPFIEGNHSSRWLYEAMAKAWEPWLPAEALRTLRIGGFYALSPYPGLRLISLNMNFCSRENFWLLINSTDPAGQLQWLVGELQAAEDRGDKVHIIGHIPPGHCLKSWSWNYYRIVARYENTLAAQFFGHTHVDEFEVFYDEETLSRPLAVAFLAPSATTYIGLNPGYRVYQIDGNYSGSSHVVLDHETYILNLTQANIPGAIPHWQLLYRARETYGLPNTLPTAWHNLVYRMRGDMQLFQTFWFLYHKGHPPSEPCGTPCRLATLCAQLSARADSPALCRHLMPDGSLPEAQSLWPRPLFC
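HMU-PC0 cleavage (9 uM final) by human placental ASM, 60 min at 37 °C following 10 min compound exposure at RT; stopped at pH 10, fluorescence Ex 386/Em 447 nm.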
IL-1B inflam inh = blocks inflammasome-driven IL-1 beta release; THP-1 LPS/ATP IL-1B secretion, AlphaLISA, 16 h; active compounds read low; activity change, % at 57.5 µM; actives 4.7% (n = 360,000); in the data active means activity change below about -50%; inconclusive means mostly about -30% to -49%
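THP-1 cells pretreated 1 hr with compounds (up to 57.5 uM final), then stimulated with LPS (250 ng/mL final) plus ATP (1.25 mM final); secreted IL-1B measured by AlphaLISA after 16 hr, decreased signal indicating inhibition.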
Hits are given with their value; n = inactive; u = inconclusive; x = no result shown; ! = a repeat was not active. Unless noted, the call rests on the fitted dose curve; in most records, active means well fitted curve in the direction sought with a large enough effect; inconclusive means small, poorly fitted or top-dose-only effect, or another doubt; inactive means no such curve, though single readings can be large; an effect the other way counts as inactive or inconclusive.

SMILES	TDP1 cell noCPT	DT40 TDP1 CPT	HepG2 viability	TGFb SMAD3 inh	ASM inhibitor	IL-1B inflam inh
CCn1cc(S(=O)(=O)c2cc(C)cc(C)c2)c(=O)c2cc(F)c(N3CCCCC3)cc21	21µM	u	n	u	x	x
Cc1nc(-c2ccc(Cl)cc2)sc1C1(C)CC(c2ccc(C#N)cc2)=NO1 (stereo unspecified)	u	u	n	n	n	n
Clc1cccc(N/N=C(\Cc2nc3ccccc3[nH]2)c2ccccc2)c1	u	u	n	u	n	-104.0
O=C1NC[C@@H](CCCCN2CCN(CCC3CCCCC3)C(=O)C2=O)N(CC2CCCCC2)C1=O	n	n	x	x	x	n
Cc1cccn2c(=O)c3cc(C(=O)NCc4ccccc4)c(=N)n(CCOCCO)c3nc12	26µM	12µM	n	n	x	x
CC(C)(C)OC(=O)NCCCCCNC(=O)c1ncn(Cc2ccccc2)c1C(=O)NCCCCCNC(=O)OC(C)(C)C	16µM	u	n	u	n	n
Oc1c(Cl)cc(Cl)cc1CNc1ccc(Br)cn1	n	n	n	u	n	-85
COc1ccc(-c2nnc(N3CCOCC3)c3ccccc23)cc1	n	n	n	n	n	x
CCN(CC)S(=O)(=O)c1ccc(N/N=C/c2cc(OC)c(OC)cc2OC)nc1	u	n	n	n	n	n
CCCCCCn1cc(CN2CC(N(C)CC)CS2(=O)=O)nn1 (stereo unspecified)	n	n	x	x	x	n
Cc1ccc(NC(=O)C(=O)NCC(c2ccc3c(c2)OCO3)N2CCOCC2)cc1C (stereo unspecified)	n	n	n	n	x	x
c1csc(-c2nnc(-c3ccc(N4CCOCC4)cc3)o2)c1	u	u	n	n	n	n
CCc1noc(C)c1C(=O)N1CCCSC1=Nc1ccccc1Cl	u	n	n	n	n	n
COc1ccc(C2/C=C\CN(Cc3ccncc3)CC(=O)N2Cc2ccc(F)cc2)cc1 (stereo unspecified)	u	u	n	n	n	n
Nc1nnc(-c2cc3ccccc3oc2=O)s1	u	n	n	n	n	n
Cc1ccc(/C=C/C(=O)Nc2ccc(Oc3ccccc3)cc2)o1	u	u	n	u	n	-83
CCCNc1nc(N2CCCC2)nc(N2CCCC2)n1	13µM	u	n	n	n	-64.7
O=C(C1CCN(S(=O)(=O)c2ccccc2[N+](=O)[O-])CC1)N1CCOCC1	n	n	n	n	n	n
NC(Cc1ccc(C(F)(F)F)cc1)c1csc(Nc2nccc(C(F)(F)F)n2)n1 (stereo unspecified)	u	u	n	u	x	n
COCc1c(C(=O)N2CCN(C(C)C)CC2)cnn1-c1nccc(-c2cc(C)sc2C)n1	n	n	x	x	x	x
CN(c1ccccc1)S(=O)(=O)c1ccc(Cl)c(C(=O)Nc2ccncc2)c1	16µM	18µM	n	n	n	n
CCc1ccc2oc(C(=O)NCc3ccc(S(N)(=O)=O)cc3)c(C)c2c1	n	n	n	n	n	n
CC(C)c1ccc(/C=C2\SC(N3CCCC3)=NC2=O)cc1	23µM	u	n	n	n	u
N=c1n(CC(=O)c2cccs2)c2ccccc2n1Cc1ccccc1	16µM	16µM	n	n	n	n
Cc1ccc(-c2noc(CCC(=O)NCC3CCN(Cc4cccc(C)c4)CC3)n2)cc1	u	18µM	n	n	n	-67
SMILES	TDP1 cell noCPT	DT40 TDP1 CPT	HepG2 viability	TGFb SMAD3 inh	ASM inhibitor	IL-1B inflam inh
Cc1cc(NS(=O)(=O)c2ccc(NC(=O)c3c(F)c(F)c(F)c(F)c3F)cc2)nc(C)n1	n	n	n	n	n	n
Cc1cc(=O)oc2ccc(OCC(=O)N3CCC(C)CC3)cc12	26µM	u	n	n	n	n
O=C(CSc1nc(C2CC2)nc2ccccc12)Nc1ccccc1N1CCOCC1	u	u	n	n	n	-76.3
COc1ccc(C(C)(O)c2nc(-c3cccc(C#N)c3)cs2)cc1 (stereo unspecified)	21µM	13µM	n	n	x	n
c1ccc(CNc2ccccn2)cc1	n	n	n	n	n	n
CCc1ccc(NC(=O)CCn2c(-c3ccc(OC)cc3)cc(C(C)=O)c2C)cc1	16µM	16µM	n	n	x	x
Cc1ccc(N2CC(C(=O)Nc3ccc(Br)cc3)CC2=O)cc1 (stereo unspecified)	n	n	n	u	x	x
CCOC(=O)N1CCN(C(=O)c2cn(CC(C)C)c(=O)c3c2c2ccccc2n3C)CC1	u	u	n	n	n	n
Cc1ccccc1OCC(=O)NCCCNC(=O)c1ccccn1	n	n	n	n	n	n
Cc1ccc(NC(=O)NCC2CCN(Cc3cccc(Cl)c3)CC2)cc1Cl	16µM	u	13µM!	u	n	-100
Cc1ccc(-n2c(C)cc(C(=O)CN3CCOCC3)c2C)cc1C	u	20.6µM	n	n	n	n
COc1cc(CNc2ccc(O)cc2)cc(Br)c1OCc1ccccc1	u	u	n	22.4µM	u	n
Oc1ccc(CCNc2c3ccccc3nc3ccccc23)cc1O	1.46µM	1.16µM	n	u	n	-99.3
CCOC(=O)c1cnc2ccc(OCC)cc2c1N1CCN(c2ccccc2F)CC1	12µM	16µM	n	11µM	x	x
Cc1ccc(CN(C(=O)COc2ccc([N+](=O)[O-])cc2)C2CCS(=O)(=O)C2)o1 (stereo unspecified)	n	n	n	n	n	n
CCc1nc2ccc(C(=O)Nc3cccc(NS(C)(=O)=O)c3)cn2c1N(CC)Cc1cccc(Br)c1	16µM	u	n	u	x	-70
CC12c3ccccc3C(c3ccccc31)C1C(=O)N(c3ccncc3)C(=O)C12 (stereo unspecified)	16µM	16µM	n	n	n	n
Cc1cc(C)n(CCC(=O)N/N=C/c2ccccc2O)n1	12µM	12µM	n	n	n	n
COc1cc(C#Cc2c(-c3cncn3C)n(C)c3ccc(-c4cnc(OC)nc4)cc23)cc(OC)c1	u	16µM	n	u	u	-58
